VACV Venus inh: inhibitors of vaccinia virus (Venus reporter) | Vaccinia virus Venus reporter expression, fluorescence | 0.46% of 330,000 active | Potency, µM (top dose mostly 36.5 µM), for inactives: at the top dose activity change, negative = inhibition, usual class: inhibitors; calls by dose curve; tested in A549 cells; also: nearly all actives have a fitted effect of over 30% in size
VACV mCherry inh: inhibitors of vaccinia virus infection (mCherry reporter signal); Vaccinia virus mCherry reporter infection, fluorescence; Potency, µM (doses to about 36.5 µM), without a hit: at the top dose activity change, negative = inhibition, hits mostly inhibitors; 0.63% of 310,000 active; AID 720579; calls by dose curve; tested in A549 cells; also: nearly all actives have a fitted effect of over 35% in size
HCV inh: blocks hepatitis C virus | 3.4% of 340,000 active | Potency, µM (titrated, usually from 41.8 µM), for inactives: at the highest dose activity change, negative = inhibition, usual class: inhibitors | AID 651820 | Huh7.5.1 HCVcc-Cre infection, luciferase reporter, 44 h; active = well fitted inhibition curve with a large enough effect; inconclusive = small, poorly fitted or top-dose-only effect, or another doubt; inactive = no such curve, though single readings can be large or run the other way
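HCVcc-Cre virus at an moi near 0.5 was added right after compound to cells cultured 4 h from seeding (1,000 cells/well). Luciferase activity was determined 44 h later, 15 min after substrate addition at RT.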
Lassa entry inh: inhibitors of Lassa virus binding or cell entry; AID 540256; Potency, µM (highest dose often 37.9 µM), for inactives: at the top dose activity change, negative = inhibition, usual class: inhibitors; Lassa virus pseudotype entry inhibition, cell reporter; 1.2% of 300,000 active; calls by dose curve; tested in HEK293 cells; also: nearly all actives have a fitted effect of over 50% in size
FMDV inh: blocks foot and mouth disease virus; FMDV antiviral cell-based qHTS; Potency, µM (top dose mostly 57.9 µM), for the others: at the top dose activity change, negative = inhibition, most hits filed as inhibitors; 1.2% of 410,000 active; calls by dose curve; tested in HEK293T cells; also: read-out not given here; nearly all actives have a fitted effect of over 45% in size
Marburg entry inh: inhibitors of Marburg virus binding or cell entry. Potency, µM (top dose mostly 37.8 µM), inactives show at the highest dose activity change, negative = inhibition, most hits filed as inhibitors. AID 540276. 1.8% of 300,000 active. Marburg virus pseudotyped entry inhibition, cell reporter; calls by dose curve; tested in HEK293 cells
Active calls of the source: *; i = inactive; ? = inconclusive; · = not tested or not shown; [ ] = another dose, or the depositor's remark. Most compounds without a hit are left out; they make up all but 5.3% or so of the library. % is scaled to controls: 0 for no effect and ±100 for the full control effect; potency is read from the fitted curve at half-maximal effect.

SMILES | VACV Venus inh | VACV mCherry inh | HCV inh | Lassa entry inh | FMDV inh | Marburg entry inh
CCOC(=O)C1CCN(C(=O)c2ccccc2)c2scc(-c3ccccc3)c2C1=O (centres undefined) | -22% | -3% | · | · | 32µM* | ·
C=CCn1c(SCC(=O)c2cccs2)nnc1-c1cccc(OC)c1 | -9% | -18% | 0% | 8% | · | 11%
COc1ccc(C2CC(=O)Nc3c2c(=O)[nH]c2nc4ccccc4n32)cc1 (centres undefined) | 19% | 16% | · | 14%[46.1 µM] | -20% | 1%[46.1 µM]
Cc1c(-c2nsc(NC(=O)c3ccc(Cl)cc3)n2)nnn1-c1ccc(C(C)C)cc1 | -22% | -18% | · | -1%[46.1 µM] | -14% | ·
COc1ccccc1NS(=O)(=O)c1cc(N2Cc3ccccc3C2=N)ccc1N1CCOCC1 | -13% | -11% | -20% | ? | 26% | 7.1µM*
Nc1ccccc1N=Cc1ccc(-c2cccc(Cl)c2)o1 | ? | -9% | 10µM* | ? | ? | ?
Cc1nc(NC(=O)CN2CCCCC2)sc1C(=O)N(C)C | -7% | i | 15% | 14%[46.1 µM] | -13% | 21%[46.1 µM]
CC(C)Oc1ccc(CNC(=O)CC(c2ccccc2)c2cc(Cl)ccc2O)cc1 (centres undefined) | · | · | ? | 7.3µM* | ? | ?
Cc1cccc2cc(CN(CC3CCCO3)C(=O)c3cccc(F)c3)c(N(C)C)nc12 (centres undefined) | 3% | -14% | · | · | -5% | ·
COc1cc(CNCc2ccncc2)cc(Br)c1OCc1ccccc1F | · | · | ? | ? | 32µM* | ?
Nc1ccc(-c2nc3ccc(-c4nc5ccccc5o4)cc3[nH]2)cc1 | -5% | -10% | ? | -29% | 32% | 7.1µM*
Cc1cc(N2CCN(S(=O)(=O)c3ccc(Cl)cc3)CC2)c2ccccc2n1 | ? | ? | 11µM* | 16µM* | · | ?
O=C1c2c(O)cc(O)cc2O[C@H](c2ccc(O)c(O)c2)[C@H]1O | -16% | i | 0.56µM* | · | -12% | ·
Cc1cc(OCC(=O)Nc2nnc(C3CC3)s2)ccc1C(C)C | · | · | 1% | · | -20% | ·
O=C(NCCn1cc(SCc2ccc(C(F)(F)F)cc2)c2ccccc21)c1ccccc1F | -13% | -5% | · | -2%[46.1 µM] | ? | -23%[46.1 µM]
Cc1cccc(NC(=O)CSCC(=O)N(CCC(C)C)c2c(N)n(Cc3ccccc3)c(=O)[nH]c2=O)c1 | -8% | -16% | ? | 10µM* | -24% | ?
Cc1cccc(Nc2c(-c3cccs3)nc3nc(C)cc(C)n23)c1 | -18% | -18% | · | 2%[46.1 µM] | 21% | ?
CCn1cc([N+](=O)[O-])c(C(=O)N2N=C(c3ccc4ccccc4c3)CC2c2cc(Br)ccc2O)n1 (centres undefined) | ? | 14µM* | ? | ? | -16% | ?
CCOC(=O)c1cnc2c(C(F)(F)F)cccc2c1N1CCOCC1 | -30% | · | ? | -4% | 32µM* | -24%
CCOc1ccc(/C=C/C(=O)OCC(=O)NCCc2ccc(OCC)c(OCC)c2)cc1OC | -11% | -11% | 7.9µM* | 1% | -26% | 0%
CC(NC(=O)COc1ccccc1-c1ccccc1)c1ccccc1 (centres undefined) | -6% | i | -8% | 18µM* | ? | ?
NC(=O)C1CCN(C(=O)c2ccc(Cl)c(NC(=O)c3cccs3)c2)CC1 | -12% | i | · | · | 15% | ·
c1cnc2[nH]ccc2c1 | -14% | i | · | · | · | ·
CCC1(O)CC(c2ccccc2)=NN1C(=O)c1ccccc1F (centres undefined) | -13% | -14% | 13% | 9% | 0% | ?
CN1C(=O)/C(=C/c2cccc(Cl)c2)Sc2ccc(C(=O)N3CCOCC3)cc21 | · | · | 11µM* | · | -5% | ·
SMILES | VACV Venus inh | VACV mCherry inh | HCV inh | Lassa entry inh | FMDV inh | Marburg entry inh
Cc1ccc(-c2cc(C(=O)N3CCCCCC3)no2)cc1 | -7% | i | 6% | ? | 65% | ?
ON=C1c2ccccc2-c2ccccc21 | · | · | ? | · | 11% | ·
N#Cc1ccc2c(c1)C[C@]1(c3ccsc3)Oc3c(c(=O)oc4ccccc34)[C@H]2O1 | · | · | · | · | · | 5%[14.2 µM]
COC(=O)Cn1c(=O)c2c(nc3n2CCN3c2ccc(F)cc2)n(C)c1=O | -13% | -10% | · | -21%[46.1 µM] | 6% | ·
O=C(COc1ccc(CO)cc1Cl)Nc1ccc(F)cc1 | · | · | -4% | ? | -41% | 6.5µM*
COc1ccc(N2CCN(C3CCCN(S(=O)(=O)c4ccc(C)cc4C)C3)CC2)cc1 (centres undefined) | · | · | 8.9µM* | · | 22% | ·
CCOc1ccc(N(C)C(=O)C2CCN(S(=O)(=O)c3ccc4c(c3)CCCN4C(C)=O)CC2)cc1 | -24% | -16% | · | -1%[46.1 µM] | ? | ·
C=CCC[C@H](Cc1ccc(F)cc1)C(=O)OC[C@H](Cc1c[nH]c2ccccc12)NC(=O)[C@@H](CC=C)CC(=O)N(CCO)Cc1ccccc1 | 11µM* | ? | ? | · | 40µM* | ·
Cc1cc2c(c(-c3ccc4nc(C)ccc4c3)c1)OC(CNC(=O)Cc1ccn(C)c1)C2 (centres undefined) | -15% | -25% | · | · | 5% | ·
c1ccc2c(c1)sc[n+]2CCC1CCCCC1 | -6% | -7% | · | · | · | ·
Cc1ccc(OCCOC(=O)c2cccc(S(=O)(=O)N3CC(C)OC(C)C3)c2)cc1 (centres undefined) | · | · | 11µM* | · | ? | ·
CCC(C)(C)c1ccc(OCCCC[n+]2ccccc2)c(C(C)(C)CC)c1 | · | · | ? | · | 32µM* | ·
COc1ccc(OC)c(NC(=O)N2c3ccccc3Sc3ccccc32)c1 | -20% | -21% | · | 19%[46.1 µM] | 3% | -3%[46.1 µM]
C/C=C/c1ccc(OCCCCOc2ccccc2C(C)=O)c(OC)c1 | -2% | -8% | 6% | -17% | 0% | -16%
COC(=O)C(CC(=O)c1ccc(Br)cc1)n1ccnc1 (centres undefined) | -5% | -12% | 1.3µM* | · | · | 0%
Cc1cc(NC(=O)COc2ccc(N(C)S(=O)(=O)c3ccccc3)cc2)no1 | -2% | -7% | -1% | -6% | -21% | 3%
Cc1c(Nc2cc(Cl)c3nonc3c2[N+](=O)[O-])c(=O)n(-c2ccccc2)n1C | 28µM* | ? | 4µM* | ? | 14µM* | ?
C[n+]1ccc(/C=C/c2ccc(Br)cc2)cc1 | ? | ? | ? | -24% | -15% | ?
CCOC(=O)c1sc(NC(=O)Nc2ccccc2F)nc1C | -18% | -21% | -8% | ? | ? | 2.2µM*
CC(=O)N[C@@H](C)C(=O)NCC1Cc2cccc(-c3ccccc3C(F)(F)F)c2O1 (some centres undefined) | -2% | -8% | · | · | -7% | ·

Screens as filed in PubChem.
